Hit rate of the full screen: of about 2,800 compounds, fewer than 10 were called active. The call rests on the fitted dose curve; in most records, active means well fitted curve in the direction sought with a large enough effect; inconclusive means small, poorly fitted or top-dose-only effect, or another doubt; inactive means no such curve, though single readings can be large or run the other way. Not all results are given here.
Target: Metallo-beta-lactamase type 2 (Klebsiella pneumoniae) (UniProt C7C422)
Assay: qHTS to identify inhibitors of the New Delhi Metallo-beta-lactamase (NDM): Meropenem screen against the machine-based learning selections.
Conditions: Purified NDM-1, meropenem hydrolysis, absorbance 300 nm; series mostly up to 38.4 µM
Excerpt: Assay Submitter (PI): James Inglese Ph.D., Patricia Dranchak Ph.D., Mahesh Aitha Ph.D. Assay Development and Screening Technology Laboratory (ADST) National Center for Advancing Translational Sciences (NCATS), Rockville, MD National Institute of Health (NIH), Bethesda, Maryland The metallo-beta-lactamases (MBL) are a main antibiotic resistance mechanism evolved by bacteria. There is an urgent clinical need for MBL inhibitors to mitigate this growing threat. To support a machine-based learning study, qHTS has been used to experimentally test inhibitors identified by prediction tools.
PROTOCOL TABLE (as described by Inglese et al., 2007) SEQUENCE No. (e.g., 1, 2, 3, etc.); […] (e.g., enzyme, Incubation, Reagent, etc.); VALUE; DESCRIPTION Primary Screen 1; NDM-1; 4 uL of 3 nM enzyme [2 nM final] in 50 mM HEPES (pH 7.0), 1 uM […], 0.01% Tween20; Use BioRaptr to dispense into two sets of Aurora black, clear bottom high base 1536-well plates 2; Compounds; 23 nL; Use Pin Tool (Wako) to transfer DMSO control and library compounds in DMSO 3; Incubate; >30 min 4a; Reagent; 2 uL of 50 uM nitrocefin [16.7 uM final] to one set of assay plates 4b; Reagent; 2 uL of 150 uM meropenem [50 uM final] to second set of assay plates 5a; Incubate; 15 min 5b; Incubate; 30 min 6a; Detector; Absorbance at 485 nm (bandwidth = 5 nm, 25 flashes/well) on Tecan Infinity 6b; Detector; Absorbance at 300 nm (bandwidth = 5 nm, 25 flashes/well) on Tecan Infinity NOTES (numbers refer to sequence above) 1; Column 1 of each plate received assay buffer without enzyme and columns 2-48 received enzyme for a final assay concentration of 2 nM. 2; Control plate contained DMSO in columns 1, 2, 3, and 4. 3; Compound interaction with enzyme. 4; Nitrocefin and meropenem substrates were prepared in the same assay buffer as step 1 for a final assay concentration of 16.7 uM and 50 uM, respectively, and added to all wells across respective sets of assay plates. 5; Default reader settings were applied for absorbance read at 485 nm (nitrocefin) or 300 nm (meropenem), bandwidth = 5 nm, 25 flashes/well. References: Inglese J, Shamu CE, Guy RK. 2007. Reporting data from high-throughput screening of small-molecule libraries. Nat Chem Biol. doi:10.1038/nchembio0807-438 Yasgar A, Shinn P, Jadhav A, Auld D, Michael S, Zheng W, Austin CP, Inglese J, Simeonov A. 2008. Compound Management for Quantitative High-Throughput Screening. J Lab Autom 13:79 - 89. doi:10.1016/j.jala.2007.12.004

Chain of Metallo-beta-lactamase type 2 (Klebsiella pneumoniae) (C7C422 whole entry, looked up): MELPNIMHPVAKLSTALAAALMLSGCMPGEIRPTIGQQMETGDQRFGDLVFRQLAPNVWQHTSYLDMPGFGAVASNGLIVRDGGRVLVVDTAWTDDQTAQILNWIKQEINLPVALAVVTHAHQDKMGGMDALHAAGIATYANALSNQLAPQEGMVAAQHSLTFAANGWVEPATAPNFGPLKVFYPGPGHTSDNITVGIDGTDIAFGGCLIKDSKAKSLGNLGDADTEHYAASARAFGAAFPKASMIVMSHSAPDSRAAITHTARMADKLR

CCCCCC(=O)Nc1nc2c(s1)C[C@@H]1[C@](C)(CO)[C@H](O)CC[C@@]1(C)[C@@H]2CC(=O)NCc1ccccc1 was tested. Which outcome did it give?
The outcome was “inactive”.

How did the outcome turn out when CC[C@H]1CN(S(=O)(=O)c2c(C)noc2C)CC[C@H]1CC(=O)NCc1ccco1 was run?
The outcome was “inactive”.

How did the outcome turn out when CC(C)c1noc([C@@H]2C[C@H](NC(=O)Nc3ccc(F)cc3)CN2C)n1 was run?
Its outcome is “inactive”.

COCCNC(=O)C[C@@H]1C[C@H]2O[C@H](CNC3CCCCC3)[C@@H](O)[C@H]2O1 was tested. Which outcome did it give?
The outcome was “inactive”.

For O=C(CSc1ccncc1)N1CCN2C(=O)N(Cc3ccccc3)C(=O)[C@H]2C1, which outcome is on record?
The outcome was “inactive”.

With OC[C@H]1C[C@@H](NCc2cccc3c2OCO3)[C@H](O)[C@@H]1O as the compound, how does the outcome read?
The outcome was “inactive”.

For c1ccc(-c2cnc(Nc3ccncc3)c3c2CCO3)cc1, which outcome is on record?
The outcome was “inactive”.

For CCC[S+](=O)([O-])N1CCN(C(=O)N2CC3CC(C2)[C@H]2CCCC(=O)N2C3)CC1 (some centres undefined), which outcome is on record?
Its outcome is “inactive”.

How did the outcome turn out when O=C(O)c1cc(-c2cccc(CO)c2)cc(S(=O)(=O)N2CCOCC2)c1 was run?
Its outcome is “inactive”.

How did the outcome turn out when COc1ccc(C2Cn3nnc(C(=O)N4CCN(C(=O)c5cc(F)ccc5Cl)CC4)c3CO2)cc1 (centres undefined) was run?
Its outcome is “inactive”.

For Cc1ccccc1Nc1cnc2ccc(-c3cccc(CO)c3)nn12, which outcome is on record?
The outcome was “inactive”.

COc1ccccc1C(O)c1nc(Nc2ccncc2)n[nH]1 (centres undefined) was tested. Which outcome did it give?
Its outcome is “inactive”.

How did the outcome turn out when OC[C@]12CCCN[C@@H]1CCN(Cc1cccc(-c3ccccn3)c1)C2 was run?
The outcome was “inactive”.

With COC(=O)c1ccc2c(c1)nc1n2[C@@H](CNC(=O)NC2CCCCC2)COC1 as the compound, how does the outcome read?
Its outcome is “inactive”.

How did the outcome turn out when COc1cccc(CN[C@@H]2CCC[C@@H](C(=O)NC3CCOCC3)CC(=O)N(C)C2)c1 was run?
The outcome was “inactive”.

Which outcome does the source give for COCCNC(=O)[C@H]1CCC[C@H]1NC(=O)c1ccc(OC)cc1 here?
The outcome was “inactive”.

Which outcome does the source give for CCS(=O)(=O)N1CCC(Cc2nc(-c3cccnc3)n[nH]2)C1 (centres undefined) here?
The outcome was “inactive”.

Which outcome does the source give for C=CCc1cc(C2CC(=O)Nc3[nH]ncc32)cc(OCC)c1OC (centres undefined) here?
The outcome was “inactive”.

O=C1CC(c2ccccc2)N(C(=O)C2CC2)CCCN(C(=O)NCc2ccccc2)CCN1 (centres undefined) was tested. Which outcome did it give?
Its outcome is “inactive”.

O=C(NC[C@H]1OC[C@@H](NCc2cnc[nH]2)[C@@H]1O)C1CCCC1 was tested. Which outcome did it give?
The outcome was “inactive”.

With COc1cccc(-c2cnc3[nH]cc(CC(=O)NCc4cccnc4)c3c2)c1 as the compound, how does the outcome read?
Its outcome is “inactive”.

Which outcome does the source give for Cn1ccc(NC(=O)c2cnc3c(c2)N([S+](=O)([O-])c2cccnc2)CCC3)n1 here?
The outcome was “inactive”.

Which outcome does the source give for CCOc1cc(=O)n2c(c1C(=O)N1CCN(c3ccc(F)cc3)CC1)CCCC2 here?
Its outcome is “inactive”.

How did the outcome turn out when CC1=C[C@@H](CNC(=O)Cc2ccccc2)[C@H](C(C)C)C[C@H]1Cc1nc2ccncc2[nH]1 was run?
The outcome was “inactive”.

For Oc1ccccc1CN1CCNc2cnc(-c3ccccc3)cc2C1, which outcome is on record?
Its outcome is “inactive”.

CN1C(=O)[C@@H]2C[C@@H](O)CN2C2(CN(CC3CCCCC3)C2)C1=O was tested. Which outcome did it give?
The outcome was “inactive”.

O=C(O)c1cccc(CN2CCN(c3ccc4nccn4n3)CC2)n1 was tested. Which outcome did it give?
Its outcome is “inactive”.

How did the outcome turn out when CCn1ccc(C(=O)N2CC(c3nnc(-c4ccc(C)cc4)o3)C3(CCOCC3)C2)n1 (centres undefined) was run?
Its outcome is “inactive”.

How did the outcome turn out when O=C(Nc1ccsc1)N[C@H]1C[C@H]2C(=O)NC[C@@H](CCC(=O)N3CCCCC3)N2C1 was run?
Its outcome is “inactive”.

With O=C(Cc1ccccc1F)N1CCC(Oc2ncccc2C(=O)N2CCCCC2)C1 (centres undefined) as the compound, how does the outcome read?
Its outcome is “inactive”.

With CC1=C[C@@H](CNCc2ccncc2)[C@H](C(C)C)C[C@H]1Cc1nnc(-c2ccc(C)cc2)o1 as the compound, how does the outcome read?
Its outcome is “inactive”.

Which outcome does the source give for Cc1ccccc1-c1[nH]nc2ncc(-c3ccccc3O)nc12 here?
The outcome was “inactive”.

With CN1CCCC2(CCN(S(=O)(=O)c3ccc(F)c(F)c3F)C2)C1=O (centres undefined) as the compound, how does the outcome read?
The outcome was “inactive”.

CN1CCC(N2CCC[C@H]2C(=O)NCc2cc3n(n2)CCCNC3)CC1 was tested. Which outcome did it give?
The outcome was “inactive”.

With O=C(O)C1(Oc2ccc3ccccc3c2)CCN(Cc2ccsc2)CC1 as the compound, how does the outcome read?
The outcome was “inactive”.

With COc1cccc(CN2CCCC3(CCN(C(=O)c4ccc(OC)nc4OC)C3)C2)c1 (centres undefined) as the compound, how does the outcome read?
Its outcome is “inactive”.

For COc1ccc(-c2noc([C@@H]3C[C@@H](O)CN3Cc3ncc[nH]3)n2)cc1, which outcome is on record?
The outcome was “inactive”.

Which outcome does the source give for CC(C)(O)CCc1cccc(C(=O)NCCNc2cccnc2)c1 here?
The outcome was “inactive”.

How did the outcome turn out when COc1cccc(S(=O)(=O)N2C[C@@H](C)[C@](O)(C3CCC3)C2)c1 was run?
Its outcome is “inactive”.

How did the outcome turn out when O=C(O)[C@@H]1CN(C(=O)c2ccc(=O)[nH]c2)C[C@H]1c1ccc2c(c1)OCO2 was run?
The outcome was “inactive”.

Which outcome does the source give for COC[C@H]1CCCN1Cc1nc(C2(O)CCN(Cc3ccccc3O)CC2)cs1 here?
The outcome was “inactive”.

For O=C(NCc1ccccc1)N1CCCCC1c1nc(-c2cnccn2)n[nH]1 (centres undefined), which outcome is on record?
The outcome was “inactive”.

How did the outcome turn out when CN1CC2(CCN(C(=O)c3ccccc3-c3nn[nH]n3)CC2)CC1C(=O)O (centres undefined) was run?
Its outcome is “inactive”.

Which outcome does the source give for Nc1ccsc1C(=O)N[C@H](Cc1ccncc1)C1CC(O)C1 (some centres undefined) here?
Its outcome is “inactive”.

Which outcome does the source give for O=C(NC[C@H]1O[C@@H](CC(=O)N2CCOCC2)[C@H](O)[C@@H]1O)Nc1ccc(F)cc1F here?
The outcome was “inactive”.

CCn1nc(C)cc1C(=O)N1CCOC[C@H](Oc2cccnc2)C1 was tested. Which outcome did it give?
The outcome was “inactive”.

With O=c1n(-c2ccc([N+](=O)[O-])cc2)nc2n1CCN(Cc1cccc3ccccc13)C2 as the compound, how does the outcome read?
The outcome was “inactive”.

For Cn1cccc1C(=O)N1CC[C@H](NC(=O)NC2CCCCC2)[C@H]1C(=O)N1CCC[C@@H]1C(N)=O, which outcome is on record?
Its outcome is “inactive”.

How did the outcome turn out when N#Cc1ccc(C(=O)N2C[C@@H]3C[C@H](C2)c2c(/C=C/c4ccc(Cl)cc4)ccc(=O)n2C3)cc1 was run?
Its outcome is “inactive”.

For NC(=O)C1(N2CCCCC2)CCN(Cc2cc3n(n2)CCNC3)CC1, which outcome is on record?
The outcome was “inactive”.

Which outcome does the source give for CC(C)(CO)CNC(=O)c1cnc2c(c1)N([S+](=O)([O-])c1cccnc1)CCC2 here?
The outcome was “inactive”.

For Cc1nn(C)c2ncc(C(=O)O)c(NC3CC(c4cc(=O)[nH]cn4)C3)c12 (centres undefined), which outcome is on record?
The outcome was “inactive”.

With Oc1cccc(CN2CCCC23CCN(c2ccc(C(F)(F)F)cn2)CC3)c1 as the compound, how does the outcome read?
The outcome was “inactive”.

For O=C(O)CCC(=O)N[C@H]1CCN2C(=O)c3cc(-c4ccc(Cl)cc4)ccc3NC(=O)[C@H]12, which outcome is on record?
The outcome was “inactive”.
